Screening results as filed in PubChem.
In the library only some 3.2% were active in any assay of this set; here they are far more common.
MsrA inh – bovine MsrA inhibition; purified bovine MsrA, absorbance read-out; inhibition, % at 15.5 µM; 360,000 compounds, 0.75% hits; AID 651718
DAGLB inh – diacylglycerol lipase beta (human) inhibition; Q8NCG7; HEK293T DAGLB membrane lysate, EnzChek fluorogenic substrate; inhibition, % at 5.17 µM; 340,000 compounds, 0.059% hits; AID 504411; in the data active means inhibition above about 34%
Target sequence (Q8NCG7 whole entry, looked up): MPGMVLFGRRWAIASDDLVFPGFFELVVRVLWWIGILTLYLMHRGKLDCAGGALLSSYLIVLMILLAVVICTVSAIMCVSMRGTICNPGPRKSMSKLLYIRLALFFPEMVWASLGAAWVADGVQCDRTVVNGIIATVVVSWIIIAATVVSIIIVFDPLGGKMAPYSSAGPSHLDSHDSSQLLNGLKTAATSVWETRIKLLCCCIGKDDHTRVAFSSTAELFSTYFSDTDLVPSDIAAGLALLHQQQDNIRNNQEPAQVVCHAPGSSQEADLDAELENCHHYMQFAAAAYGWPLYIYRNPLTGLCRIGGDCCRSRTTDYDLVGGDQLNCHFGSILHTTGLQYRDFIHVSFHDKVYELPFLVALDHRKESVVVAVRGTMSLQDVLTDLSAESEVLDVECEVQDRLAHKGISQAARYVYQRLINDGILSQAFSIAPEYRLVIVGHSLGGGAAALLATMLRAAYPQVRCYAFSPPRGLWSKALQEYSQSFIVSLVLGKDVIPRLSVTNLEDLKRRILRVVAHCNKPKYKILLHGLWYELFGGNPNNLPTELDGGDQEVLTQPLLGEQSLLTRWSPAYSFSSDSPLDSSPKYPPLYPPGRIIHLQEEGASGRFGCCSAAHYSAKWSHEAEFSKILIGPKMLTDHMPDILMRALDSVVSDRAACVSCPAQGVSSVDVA
rCAG RNA binder – molecules binding r(CAG) RNA repeats. r(CAG) RNA repeat, TO-PRO-1 dye displacement fluorescence. inhibition, % at 3 µM. 370,000 compounds, 1.3% hits;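 active means inhibition above the plate cutoff, the mean of all test compounds on that plate plus 3 SD, cut at about 35% in these data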;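 further: higher means more dye released from RNA so lower well fluorescence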
NadD block – blocks S. aureus nicotinate mononucleotide adenylyltransferase; purified NadD enzyme, colorimetric absorbance read-out; inhibition, % at 20 µM; 360,000 compounds, 0.78% hits; AID 602399; in the data active means inhibition above about 26%
MsrA act – activates bovine MsrA enzyme; purified bovine MsrA, absorbance read-out; 360,000 compounds, 0.3% hits; activation, % at 10.6 µM; in the data active means activation above about 7.5%
DSG3 Ab inh – human desmoglein-3 autoantibody binding inhibition. DSG3-coupled beads, scFv-anti-DSG3-GFP binding, flow cytometry; active compounds read low. binding (percent of control), % at 10 µM. 310,000 compounds, 0.48% hits. AID 588358;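 active means binding more than 3 SD below its plate's average and above zero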;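 further: hits lower antibody fragment binding to DSG3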
MsrA conf – bovine MsrA inhibition, confirmed | shares compounds with MsrA inh | purified bovine MsrA, absorbance read-out | inhibition, % at 15.5 µM | 2,300 compounds, 41% hits;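 further: coupled to thioredoxin reductase with NADPH and selenocystamine and DMSO as substrate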
Of the large screens only hits and unclear results are named; the others gave an inactive call (follow-up assays come after a bar, where shown). Unless noted, no stated cut-off is given here; in the data, active means inhibition above about 4.5%; inactive means the rest.

COC(=O)[C@]12C[C@H](CC(=O)N3CCSCC3)C(=O)N(Cc3cccc4ccccc34)C1=C[C@H](C(C)(C)C)O[C@@H]2C	none (no result: MsrA inh, DAGLB inh, NadD block, MsrA act, DSG3 Ab inh)
CCOc1ccc(C(=O)N/N=C/c2ccc(SC)cc2)cc1	none
COc1ccc(/C=C(/C#N)C(=O)Nc2cccc([N+](=O)[O-])c2)cc1C(=O)O	none
CC(=O)Nc1cnc(-c2cccc(C(=O)N3CCOCC3)c2)cn1	none (no result: DAGLB inh, DSG3 Ab inh)
COc1cc(C(=O)C(=O)c2ccc(O)c(OC)c2)ccc1O	MsrA inh 6.4 | MsrA conf inactive
CCc1cc2c(=O)c(-c3nc4ccccc4n3C)c(C)oc2c(CN2CCN(CCO)CC2)c1O	MsrA inh 5.2 | MsrA conf inactive
Cc1cccc(-c2nnc(SCC(=O)N3c4ccccc4CCc4ccccc43)n2C)c1	none (no result: DSG3 Ab inh)
O=C(O)CN1C(=O)/C(=C/C=C/c2ccccc2)SC1=S	none
CSc1ccc(/C=C(/NC(=O)c2ccco2)C(=O)NCc2ccco2)cc1	MsrA inh 6.3 | MsrA conf inactive
Cc1ccc(-n2c(N)c(C#N)c(-c3ccccc3)c(C#N)c2=O)cc1	MsrA inh 4.9 | MsrA conf inactive
Cc1ccc(C(O)c2ncc(-c3ccc(C(F)(F)F)cc3)[nH]2)cc1F (stereo unspecified)	none (no result: DAGLB inh, DSG3 Ab inh)
CCC(C)(C)NC(=O)C(c1ccncc1)N(Cc1cccs1)C(=O)Cn1nnc2ccccc21 (stereo unspecified)	none
N#C/C(=C/c1ccc(CNS(=O)(=O)c2ccccc2)o1)C(=O)NCc1ccccc1	MsrA inh 4.8 (no result: DSG3 Ab inh) | MsrA conf inactive
CCc1nc2c(OCc3ccc(C(F)(F)F)cc3)cccn2c1N(C)C(=O)c1ccc(C)cc1	none (no result: DAGLB inh, DSG3 Ab inh)
CCC(C)c1ccccc1NC(=O)COC(=O)C1=NN(c2ccccc2)C(=O)CC1 (stereo unspecified)	MsrA inh 39 | MsrA conf 30
COc1ccc(-c2nc3c(C)cc(Br)cn3c2Cc2ccsc2)cc1OC	none (no result: DAGLB inh, DSG3 Ab inh)
O=C(OCc1cn([C@H]2CN(C(=O)c3cccs3)[C@@H](c3ccc(Cl)cc3)C[C@@H]2O)nn1)c1ccccc1	none
C=CCN1[C@H](CO)[C@H](c2ccccc2)[C@@H]1C#N	none (no result: MsrA inh, DAGLB inh, NadD block, MsrA act, DSG3 Ab inh)
O=C(NCc1cccc2ccccc12)C1CCCN(c2nc3ccccc3o2)C1 (stereo unspecified)	none (no result: MsrA inh, DAGLB inh, NadD block, MsrA act, DSG3 Ab inh)
C#CCN(C[C@H]1[C@H](OC(=O)NCC2CCCCC2)[C@H](OC(=O)NCC2CCCCC2)C[C@@H](C(=O)OC)[C@H]1C(=O)OC)S(=O)(=O)c1ccc(C)cc1	none (no result: DSG3 Ab inh)
Cc1nnc(Nc2ccc(F)cc2)c2ccccc12	none
C=CCN(Cc1ccccc1)C(C#CC(=C)C)Cc1ccccc1 (stereo unspecified)	none (no result: MsrA inh, DAGLB inh, NadD block, MsrA act, DSG3 Ab inh)
Cc1cc(C)c[n+](-c2[nH]c(=O)sc2/C=N/N=C(\N)[S-])c1	MsrA inh 5.4 | MsrA conf 5.5
COc1ccc(NC(=O)c2cc(-c3cc(F)ccc3OC(C)C)n[nH]2)cc1OC	none (no result: DAGLB inh, DSG3 Ab inh)
Cc1c(NC(=O)/C(C#N)=C/c2ccc(-c3cccc(Cl)c3)o2)c(=O)n(-c2ccccc2)n1C	none
Cc1cc[n+](-c2[nH]c(=O)sc2/C=N/N=C(\[O-])c2ccncc2)cc1	MsrA inh 13 (no result: DSG3 Ab inh) | MsrA conf inactive
Cc1ccn2c(=O)c(NC(=O)COc3ccccc3)c(C)nc2c1	MsrA inh 4.9 | MsrA conf inactive
Cc1nonc1C(=O)N/N=C/c1ccc(O)cc1O	MsrA inh 5.1 | MsrA conf inactive
CC(=O)c1cc(-c2ccc3c(c2)OCO3)c(=O)n2c1CCC2	none (no result: MsrA inh, DAGLB inh, NadD block, MsrA act, DSG3 Ab inh)
Nc1nc2ccccc2n1/N=C/c1ccc2c(c1)OCO2	MsrA inh 19 (no result: DAGLB inh) | MsrA conf 14
Fc1ccccc1C1CC(c2ccco2)=Nc2ccccc2S1 (stereo unspecified)	MsrA inh 4.9 | MsrA conf inactive
CCN(CC)c1ccc(C=Nc2ccc(N(C)C)cc2)c(O)c1	MsrA inh 5.9 | MsrA conf inactive
O=C(COC(=O)C1=NN(c2ccccc2)C(=O)CC1)Nc1ccc([N+](=O)[O-])cc1C(F)(F)F	MsrA inh 12 | MsrA conf 11
CC(C)n1cc(/C=C2\NC(=O)N(c3cccc(Cl)c3)C2=O)c2ccccc21	none
CC(C)CNC(=O)OCc1cn(Cc2ccccc2Cl)nn1	none (no result: MsrA inh, DAGLB inh, NadD block, MsrA act, DSG3 Ab inh)
O=C1CCc2cc(S(=O)(=O)N3CCC(C(=O)NCCC4=CCCCC4)CC3)ccc2N1	none
CC(=O)c1sc(NC(=O)C=C(C)C)nc1C	MsrA inh 5.3 | MsrA conf inactive
O=C(N/N=C/c1cnc2ccccc2n1)c1cccc(F)c1	MsrA inh 5.8 | MsrA conf inactive
COc1cc(/C=N/NC(=O)C(=O)NCC2CCCO2)ccc1O (stereo unspecified)	MsrA inh 4.8 | MsrA conf inactive
CCOC(=O)CN1C(=O)N(c2ccc(OC)cc2)[C@H]2CC3c4ccccc4C[C@]3(C)[C@@H](C(=O)N(C)C3CCCCC3)C[C@H]21 (stereo partly specified)	none (no result: DAGLB inh, NadD block, MsrA act, DSG3 Ab inh)
CCn1cc(/C=C(\NC(=O)c2ccccc2OC)C(=O)NCCN2CCOCC2)c2ccccc21	MsrA inh 4.7 | MsrA conf inactive
COc1cc2c(cc1OC)C(=S)NC1(CCCC1)C2	MsrA inh 6.1 | MsrA conf inactive
CN(Cc1ccccc1)c1ncc(C=O)s1	MsrA inh 7.5 | MsrA conf 5.8
CC(C)(C)c1ccc(OCc2ccc(C(=O)Nc3cccnc3)o2)cc1	none
C[C@@H]1CN([C@H](C)CO)C(=O)c2cc(Br)cnc2O[C@H]1CN(C)Cc1ccccc1F	none (no result: DAGLB inh, NadD block, MsrA act, DSG3 Ab inh)
CS(=O)(=O)C1=NSC2=NC(=O)/C(=C\c3ccc(OS(=O)(=O)c4ccccc4)cc3)C(=N)N21	none
CSc1ccc(/C=N/NC(=O)c2cccc(O)c2)cc1	MsrA inh 4.8 | MsrA conf 5.6
CCN(CC)c1ccc(/C=N/NC(=O)CNC(=O)/C=C/c2ccco2)cc1	MsrA inh 6.3 (no result: DSG3 Ab inh) | MsrA conf 8.0
CC1CCN(C(=O)COC(=O)c2cccc(S(=O)(=O)N3CCOCC3)c2)CC1	none
COc1ccc(/C=N/N(C)c2cc(=O)n(C)c(=O)[nH]2)cc1OC	MsrA inh 11 | MsrA conf 7.0
CCCCN1CCN(C(=O)Cn2c(=O)c3ccccc3n(CC)c2=O)CC1	none (no result: MsrA inh, DAGLB inh, NadD block, MsrA act, DSG3 Ab inh)
COc1ccc(NC(=O)NC2CCN(S(=O)(=O)c3ccc(F)cc3)CC2)cc1OC	none (no result: MsrA inh, DAGLB inh, NadD block, MsrA act, DSG3 Ab inh)
CN1c2ccsc2C(O)=C(C(=S)Nc2ccc(F)c(Cl)c2)S1(=O)=O	MsrA inh 6.5, rCAG RNA binder 66.5 | MsrA conf 5.1
COc1ccccc1/C=C\C=N\NC(=O)CCn1nnc2ccccc21	MsrA inh 5.0 | MsrA conf inactive
CCOC(=O)/C(C#N)=C1/C=CN(Cc2ccccc2)C=N1	MsrA inh 7.4 | MsrA conf 5.7
CCCc1ccc(-c2c(C)sc(N)c2C#N)cc1	MsrA inh 5.3 (no result: DSG3 Ab inh) | MsrA conf inactive
O=C(O)CSc1cc(NS(=O)(=O)c2cccc([N+](=O)[O-])c2)c2ccccc2c1O	MsrA inh 20 | MsrA conf inactive
CCOC(=O)/C(C#N)=C1/C=CN(c2ccccc2)C=N1	MsrA inh 5.6 | MsrA conf 6.0
